Laboratory results published in PubChem BioAssay (Tox21).
Where “and” joins values, the source holds several entries; their conditions need not be identical. Equal entries are not always repeated. Values without a mark were called inactive. A call without a number means that no potency is given here. Calls of active or inactive are those of the source. Unless noted, calls follow the shape of the dose curve; as a rule, active = well fitted curve in the direction sought with a large enough effect in the repeat runs; inconclusive = weak or mixed curves; inactive = no such curve, though single readings can be large; an effect the other way counts as inactive or inconclusive.

What was measured:
[1] = qHTS assay to identify small molecule antagonists of the estrogen receptor alpha (ER-alpha) signaling pathway - cell viability counter screen (AID 743074; calls by dose curve;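 also: HEK293 cells carrying ER-alpha-UAS-bla reporter stimulated with 17beta-estradiol; nearly all actives have a fitted effect of over 45% in size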)
[2] = qHTS assay to identify small molecule antagonists of the estrogen receptor alpha (ER-alpha) signaling pathway using the BG1 cell line - cell viability counter screen (AID 743081);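 also: compound given together with 17beta-estradiol as the ER stimulus; nearly all actives have a fitted effect of over 45% in size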; also: potency is read from the fitted curve at half-maximal effect
[3] = biological target: Aromatase (Homo sapiens) (UniProt P11511); assay: qHTS assay to identify aromatase inhibitors (AID 743083); also: nearly all actives have a fitted effect of over 55% in size; also: potency is read from the fitted curve at half-maximal effect
Sequence of Aromatase (Homo sapiens) (P11511 whole entry, looked up): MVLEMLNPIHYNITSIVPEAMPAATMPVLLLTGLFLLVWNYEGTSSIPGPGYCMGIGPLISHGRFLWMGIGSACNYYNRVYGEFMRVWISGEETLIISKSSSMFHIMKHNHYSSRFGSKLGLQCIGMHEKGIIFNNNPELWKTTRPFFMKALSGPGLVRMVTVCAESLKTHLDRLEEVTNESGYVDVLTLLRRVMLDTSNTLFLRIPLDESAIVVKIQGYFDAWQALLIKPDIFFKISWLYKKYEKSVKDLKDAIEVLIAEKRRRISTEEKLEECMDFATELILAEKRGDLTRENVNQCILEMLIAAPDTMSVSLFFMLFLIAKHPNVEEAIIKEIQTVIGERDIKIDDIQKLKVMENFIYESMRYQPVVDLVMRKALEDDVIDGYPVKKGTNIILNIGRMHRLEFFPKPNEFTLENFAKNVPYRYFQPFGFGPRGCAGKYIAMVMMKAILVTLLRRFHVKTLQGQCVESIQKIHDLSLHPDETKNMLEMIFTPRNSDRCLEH

[4] = qHTS assay to identify aromatase inhibitors - cell viability counter screen (AID 743084);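 also: cells stimulated with testosterone during compound exposure; nearly all actives have a fitted effect of over 55% in size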; also: potency is read from the fitted curve at half-maximal effect
[5] = biological target: Aryl hydrocarbon receptor (Homo sapiens) (UniProt P35869); assay: qHTS assay to identify small molecule that activate the aryl hydrocarbon receptor (AhR) signaling pathway (AID 743085); also: nearly all actives have a fitted effect of over 15% in size; also: potency is read from the fitted curve at half-maximal effect;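 as to activation: HG2L7.5c1 human HepG2 liver cells with stably integrated DRE-driven firefly reporter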
Sequence of Aryl hydrocarbon receptor (Homo sapiens) (P35869 whole entry, looked up): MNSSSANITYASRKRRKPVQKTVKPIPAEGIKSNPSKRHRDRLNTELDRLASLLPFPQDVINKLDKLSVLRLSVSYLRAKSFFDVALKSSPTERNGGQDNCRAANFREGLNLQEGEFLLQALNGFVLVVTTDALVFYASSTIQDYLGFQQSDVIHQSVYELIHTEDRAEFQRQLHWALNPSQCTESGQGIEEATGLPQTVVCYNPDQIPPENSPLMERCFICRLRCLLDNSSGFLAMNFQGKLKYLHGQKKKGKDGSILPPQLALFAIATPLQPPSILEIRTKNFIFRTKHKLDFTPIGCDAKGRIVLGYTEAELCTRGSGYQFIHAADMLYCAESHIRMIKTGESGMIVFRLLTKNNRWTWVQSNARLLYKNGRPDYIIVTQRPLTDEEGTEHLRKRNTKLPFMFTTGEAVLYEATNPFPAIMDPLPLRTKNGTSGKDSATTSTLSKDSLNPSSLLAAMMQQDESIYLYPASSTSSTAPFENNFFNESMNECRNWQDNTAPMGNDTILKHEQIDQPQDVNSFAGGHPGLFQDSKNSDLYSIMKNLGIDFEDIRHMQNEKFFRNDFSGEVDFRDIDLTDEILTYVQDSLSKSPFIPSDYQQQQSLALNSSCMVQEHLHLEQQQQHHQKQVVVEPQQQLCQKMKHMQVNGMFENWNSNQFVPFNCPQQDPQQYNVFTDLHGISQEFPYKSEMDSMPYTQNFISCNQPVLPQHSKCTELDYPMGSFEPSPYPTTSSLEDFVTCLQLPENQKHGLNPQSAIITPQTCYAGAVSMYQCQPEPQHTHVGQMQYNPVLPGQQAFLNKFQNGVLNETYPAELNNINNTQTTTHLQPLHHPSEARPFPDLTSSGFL
Procedure, shortened: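 Reporter assay in engineered HepG2 line HG2L7.5c1, whose plasmid carries twenty dioxin responsive elements upstream of firefly luciferase. Treatment lasted 24 h at 37C; ONE-Glo luminescence gauged induction.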

[6] = qHTS assay to identify small molecule that activate the aryl hydrocarbon receptor (AhR) signaling pathway - cell viability counter screen (AID 743086); also: nearly all actives have a fitted effect of over 45% in size; also: potency is read from the fitted curve at half-maximal effect
Procedure, shortened: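 Cytotoxicity counter screen: CellTiter-Fluor signal (30 min, 37 C) in 4000 HepG2 cells/well carrying the DRE-luciferase reporter, following 24 h compound exposure at 37 C.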

[7] = qHTS assay to identify small molecule phospholipidosis (PLD) inducers (AID 1259344; active = well fitted curve in the direction sought with a large enough effect; inconclusive = small, poorly fitted or top-dose-only effect, or another doubt; inactive = no such curve, though single readings can be large; an effect the other way counts as inactive or inconclusive)
Procedure, shortened: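 Fluorescent phospholipid staining (LipidTOX Red) measured by automated microscopy in fixed HepG2 cells after 24 h treatment; nuclei counterstained with Hoechst 33342; amiodarone as reference inducer.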

[8] = biological target: Nuclear receptor subfamily 1 group I member 2 (Rattus norvegicus) (UniProt Q9R1A7); assay: Rat pregnane X receptor (rPXR) activation by small molecules, qHTS assay (AID 1346983); conditions: rPXR luciferase reporter cells, One-Glo luminescence, 24 h; max activation: active compounds read high; also: nearly all actives have a fitted effect of over 20% in size; also: potency is read from the fitted curve at half-maximal effect
Sequence of Nuclear receptor subfamily 1 group I member 2 (Rattus norvegicus) (Q9R1A7 whole entry, looked up): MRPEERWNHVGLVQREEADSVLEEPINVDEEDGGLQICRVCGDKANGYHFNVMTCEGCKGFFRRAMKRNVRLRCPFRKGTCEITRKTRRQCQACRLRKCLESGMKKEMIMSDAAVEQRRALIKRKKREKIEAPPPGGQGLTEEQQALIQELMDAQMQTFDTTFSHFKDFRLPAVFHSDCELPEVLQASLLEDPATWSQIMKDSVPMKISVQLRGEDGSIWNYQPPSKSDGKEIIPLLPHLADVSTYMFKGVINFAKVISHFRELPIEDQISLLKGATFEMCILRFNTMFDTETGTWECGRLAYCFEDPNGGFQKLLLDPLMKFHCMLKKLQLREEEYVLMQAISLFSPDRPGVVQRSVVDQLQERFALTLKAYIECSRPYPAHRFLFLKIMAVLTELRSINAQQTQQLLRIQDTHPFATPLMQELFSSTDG
Procedure, shortened: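 Luminescent readout (One-Glo luciferase, 30 min room temperature) followed 24 hr compound treatment at 37 C of rPXR cells plated 2,000 per well and preincubated 5hr; qHTS format with compounds delivered in DMSO.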

[9] = biological target: Nuclear receptor subfamily 1 group I member 2 (Homo sapiens) (UniProt O75469); assay: CYP3A4 induction through human pregnane X receptor (PXR) by small molecules, qHTS assay (AID 1346984); also: nearly all actives have a fitted effect of over 40% in size; also: potency is read from the fitted curve at half-maximal effect
Procedure, shortened: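 DPX-2 reporter cells; 24h cpd, 37C; Luciferin-IPA 3uM final x3h; One-Glo 30 min RT; lumi read.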

[10] = biological target: Nuclear receptor subfamily 1 group I member 2 (Homo sapiens) (UniProt O75469); assay: Human pregnane X receptor (PXR) activation by small molecules, qHTS assay (AID 1346985); also: nearly all actives have a fitted effect of over 40% in size; also: potency is read from the fitted curve at half-maximal effect
Procedure, shortened: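 DPX-2 cells (HepG2 co-transfected with a PXR response element and a CYP3A4-promoter luciferase construct) were seeded at 2,000 per well, rested 5 hr at 37C, then exposed to DMSO-dissolved compounds for 24 hr. Activation was read as luciferase luminescence.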

[11] = qHTS assay to identify small molecule antagonists of the thyroid receptor (TR) signaling pathway - cell viability counter screen (AID 743064); also: nearly all actives have a fitted effect of over 50% in size; also: potency is read from the fitted curve at half-maximal effect
Procedure, shortened: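 Same-well viability check: GH3.TRE-Luc cells stimulated with 1 nM T3 alongside test compound for 23.5 h, followed by CellTiter-Fluor fluorescence.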

[12] = test system: thyroid hormone receptor (rat, GH3 cells); assay: qHTS assay to identify small molecule agonists of the thyroid receptor (TR) signaling pathway (AID 743066; calls by dose curve)
[13] = biological target: Estrogen receptor (Homo sapiens) (UniProt P03372); assay: qHTS assay to identify small molecule agonists of the estrogen receptor alpha (ER-alpha) signaling pathway (AID 743075; calls by dose curve; also: potency is read from the fitted curve at half-maximal effect)
Sequence of Estrogen receptor (Homo sapiens) (P03372 whole entry, looked up): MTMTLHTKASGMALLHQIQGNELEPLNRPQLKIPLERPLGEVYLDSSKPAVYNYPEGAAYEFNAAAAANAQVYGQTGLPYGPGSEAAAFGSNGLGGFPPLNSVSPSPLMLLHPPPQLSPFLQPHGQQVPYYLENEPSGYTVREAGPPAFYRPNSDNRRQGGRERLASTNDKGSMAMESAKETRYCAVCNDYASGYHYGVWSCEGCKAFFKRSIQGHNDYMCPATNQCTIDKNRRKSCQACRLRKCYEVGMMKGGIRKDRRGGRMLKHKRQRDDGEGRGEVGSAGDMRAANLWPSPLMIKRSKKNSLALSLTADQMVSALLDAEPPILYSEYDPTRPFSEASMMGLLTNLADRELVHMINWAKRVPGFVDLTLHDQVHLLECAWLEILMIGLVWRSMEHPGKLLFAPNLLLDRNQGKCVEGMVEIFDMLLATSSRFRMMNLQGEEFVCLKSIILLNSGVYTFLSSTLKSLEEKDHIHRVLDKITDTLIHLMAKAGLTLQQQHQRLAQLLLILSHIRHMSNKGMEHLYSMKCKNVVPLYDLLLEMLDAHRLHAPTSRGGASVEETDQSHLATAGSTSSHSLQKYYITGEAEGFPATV

[14] = biological target: Peroxisome proliferator-activated receptor gamma (Homo sapiens) (UniProt P37231); assay: qHTS assay to identify small molecule agonists of the peroxisome proliferator-activated receptor gamma (PPARg) signaling pathway (AID 743094; active = well fitted activation curve with a large enough effect in the signal ratio in the repeat runs, not every such curve was filed as active; inconclusive = weak or mixed curves, or effect the other way; inactive = no such curve, though single readings can be large or run the other way; the % refers to the signal ratio)
Sequence of Peroxisome proliferator-activated receptor gamma (Homo sapiens) (P37231 whole entry, looked up): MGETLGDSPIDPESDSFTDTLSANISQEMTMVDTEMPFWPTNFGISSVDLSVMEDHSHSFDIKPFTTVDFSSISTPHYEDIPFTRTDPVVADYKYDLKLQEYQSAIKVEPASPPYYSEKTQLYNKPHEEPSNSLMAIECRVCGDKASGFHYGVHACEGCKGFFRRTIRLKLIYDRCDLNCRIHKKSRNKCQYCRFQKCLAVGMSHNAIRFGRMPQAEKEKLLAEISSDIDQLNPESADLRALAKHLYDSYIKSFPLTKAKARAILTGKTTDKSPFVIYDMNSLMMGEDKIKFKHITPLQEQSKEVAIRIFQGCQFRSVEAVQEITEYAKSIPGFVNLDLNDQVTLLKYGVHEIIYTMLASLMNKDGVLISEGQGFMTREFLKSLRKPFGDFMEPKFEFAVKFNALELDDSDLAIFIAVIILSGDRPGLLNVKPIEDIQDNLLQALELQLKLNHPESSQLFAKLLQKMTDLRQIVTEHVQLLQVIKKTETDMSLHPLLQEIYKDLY
Procedure, shortened: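 Stably transfected HEK293H cells (GeneBLAzer PPARg UAS-bla) were incubated with test substances for 17 h at 37C after a 5 h pre-incubation; beta-lactamase activity was then detected by FRET substrate fluorescence.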

[15] = qHTS assay to identify small molecule antagonists of the thyroid receptor (TR) signaling pathway (AID 743065); also: nearly all actives have a fitted effect of over 55% in size; also: potency is read from the fitted curve at half-maximal effect
Procedure, shortened: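 Antagonism measured as loss of luciferase signal in GH3 cells stably carrying a TRE-luciferase reporter, co-treated with compound and T3 (1 nM final) for 23.5 h at 37 C. Viability was read in the same well by CellTiter-Fluor.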

[16] = biological target: Estrogen receptor (Homo sapiens) (UniProt P03372); assay: qHTS assay to identify small molecule antagonists of the estrogen receptor alpha (ER-alpha) signaling pathway (AID 743069; active = well fitted curve in the direction sought with a large enough effect in the signal ratio in the repeat runs, not every such curve was filed as active; inconclusive = weak or mixed curves, or effect the other way; inactive = no such curve, though single readings can be large or run the other way; the % refers to the signal ratio)
Procedure, shortened: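 Compound effects are measured against 17beta-estradiol stimulation in HEK293 cells with a UAS-controlled beta-lactamase reporter for ER-alpha. Exposure lasts 18 hr at 37C; LiveBLAzer B/G FRET substrate follows for 2 hr at room temperature.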

[17] = biological target: Estrogen receptor (Homo sapiens) (UniProt P03372); assay: qHTS assay to identify small molecule agonists of the estrogen receptor alpha (ER-alpha) signaling pathway using the BG1 cell line (AID 743079); conditions: BG1Luc4E2 cells, ERE-luciferase agonist, 22 h; activation: at 70.3 µM (top of the series); also: nearly all actives have a fitted effect of over 20% in size; also: potency is read from the fitted curve at half-maximal effect
[18] = qHTS assay to identify small molecule antagonists of the estrogen receptor alpha (ER-alpha) signaling pathway using the BG1 cell line (AID 743080; calls by dose curve;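 also: BG1 cells stimulated with 17beta-estradiol alongside compound; nearly all actives have a fitted effect of over 25% in size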; also: potency is read from the fitted curve at half-maximal effect)
Procedure, shortened: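 After 5 days in phenol-red-free 10% charcoal-stripped FBS medium, BG1-Luc-4E2 cells were seeded, left 24 h at 37 C, co-treated with compounds and 17beta-estradiol for 21.5 h, then assayed for viability and luciferase.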

Structure (SMILES) | Potency [1] | Potency [2] | Potency [3] | Potency [4] | Potency [5] | Potency [6] | Potency [7] | max activation [8] | Potency [9] | Potency [10] | Potency [11] | Potency [12] | Potency [13] | Potency [14] | Potency [15] | Potency [16] | Potency [17] | Potency [18] | Potency [8]
CCOC(=O)C1=C(COCCN)NC(C)=C(C(=O)OC)C1c1ccccc1Cl (stereo not drawn) | inactive | inactive | 29.8 µM (active) and 9.44 µM (active) | inactive | inactive | 23.7 µM (active) | inactive | 3.61% | 8.91 µM (active) | 8.91 µM (active) | – | – | – | – | – | – | – | – | –
CCOc1cc(-c2nccc3cc(OC)c(OC)cc23)cc(OCC)c1OCC | inactive | – | – | 29.8 µM (active) | 2.11 µM (active) | 21.1 µM (active) | inactive | 5.49% | inactive | – | 29.8 µM (active) | inactive | inactive | inactive | – | – | – | – | –
CN1CCN2c3ncccc3Cc3ccccc3C2C1 (stereo not drawn) | inactive | inactive | – | – | – | inactive | inactive | -0.13% | 15.8 µM (active) | – | – | inactive | – | – | 21.1 µM (active) | – | – | – | –
CN[C@@H]1[C@@H](O)[C@@H](O[C@@H]2[C@@H](O)[C@H](O[C@H]3O[C@H](CN)[C@@H](O)[C@H](O)[C@H]3O)[C@@H](N)C[C@H]2NC(=O)C(O)CN)OC[C@]1(C)O (stereo partly drawn) | inactive | inactive | inactive | inactive | inactive | inactive | inactive | -5.41% | – | inactive | inactive | inactive | inactive | – | inactive | inactive | inactive | inactive | –
CNc1cc(OC)c(C(=O)N[C@H]2CCN(Cc3ccccc3)[C@H]2C)cc1Cl | inactive | – | inactive | inactive | inactive | inactive | inactive | -1.71% | inactive | – | – | – | inactive | inactive | – | inactive | inactive | inactive | –
CCC(=O)O[C@@H]1CC(=O)O[C@H](C)C/C=C/C=C/[C@H](O)[C@H](C)C[C@H](CC=O)[C@H](O[C@@H]2O[C@H](C)[C@@H](O[C@H]3C[C@@](C)(O)[C@@H](OC(=O)CC)[C@H](C)O3)[C@H](N(C)C)[C@H]2O)[C@H]1OC | inactive | inactive | inactive | inactive | inactive | inactive | inactive | -4.74% | inactive | inactive | – | – | – | – | – | – | – | – | –
C=C1CC[C@H](O)CC1=C/C=C1\CCC[C@]2(C)[C@@H]([C@H](C)CC[C@@H](O)C(C)(C)O)CC[C@@H]12 | – | inactive | inactive | inactive | – | inactive | inactive | 5.8% | inactive | – | 26.6 µM (active) | – | inactive | – | 16.8 µM (active) | – | – | – | –
C#C[C@]1(O)CC[C@H]2[C@@H]3CCC4=CCCC[C@@H]4[C@H]3C(=C)C[C@@]21CC | inactive | inactive | inactive | inactive | inactive | inactive | inactive | -4.59% | inactive | – | – | – | 2.39 µM [inconclusive] (active) | inactive | – | inactive | 1.88 µM (active) | – | –
CCC(=O)O[C@]1(C(=O)CCl)[C@@H](C)C[C@H]2[C@@H]3C[C@H](F)C4=CC(=O)C=C[C@]4(C)[C@@]3(F)[C@@H](O)C[C@@]21C | inactive | inactive | inactive | inactive | 3.35 µM (active) | inactive | inactive | – | 1.58 µM (active) | – | inactive | inactive | – | – | – | – | – | – | 0.447 µM (active)
CCCC(=O)Nc1c(I)cc(I)c(CC(CC)C(=O)O)c1I (stereo not drawn) | inactive | – | inactive | – | – | – | inactive | -4.56% | 22.4 µM (active) | – | – | inactive | inactive | inactive | – | inactive | inactive | inactive | –
C=C1C(=O)O[C@H]2[C@H]1CC/C(C)=C\CC[C@@]1(C)O[C@@H]21 | inactive | inactive | 21.1 µM (active) | 18.8 µM (active) | inactive | 16.8 µM (active) | inactive | -19.8% | inactive | – | – | – | – | – | 7.5 µM (active) | inactive | – | inactive | –
CN[C@@H]1[C@H](O[C@H]2[C@H](O[C@H]3[C@H](O)[C@@H](O)[C@H](N=C(N)N)[C@@H](O)[C@@H]3N=C(N)N)O[C@@H](C)[C@]2(O)CO)O[C@@H](CO)[C@H](O)[C@H]1O | inactive | inactive | inactive | inactive | inactive | inactive | inactive | -1.72% | inactive | inactive | – | – | – | inactive | – | – | – | – | –
CC1(C)S[C@@H]2[C@H](NC(=O)C(N)c3ccccc3)C(=O)N2[C@H]1C(=O)OC1OC(=O)c2ccccc21 (stereo partly drawn) | inactive | inactive | inactive | inactive | inactive | inactive | inactive | -3.71% | inactive | inactive | – | – | – | inactive | – | – | – | – | –
CO[C@H]1C[C@@H]2CC[C@@H](C)[C@@](O)(O2)C(=O)C(=O)N2CCCC[C@H]2C(=O)O[C@H]([C@H](C)C[C@@H]2CC[C@@H](OCCO)[C@H](OC)C2)CC(=O)[C@H](C)/C=C(\C)[C@@H](O)[C@@H](OC)C(=O)[C@H](C)C[C@H](C)/C=C/C=C/C=C/1C | – | 21.1 µM (active) | – | 11.9 µM (active) | inactive | 11.9 µM (active) | inactive | -9.27% | inactive | – | 3.76 µM (active) | inactive | – | – | 0.0027 µM (active) | – | inactive | 0.0047 µM (active) | –
COc1cc2c(cc1OC)[C@@H](c1ccccc1)CN(C)CC2 | inactive | inactive | – | inactive | inactive | inactive | inactive | 1.99% | inactive | – | inactive | inactive | inactive | inactive | – | – | inactive | inactive | –
